Assay results reported in PubChem BioAssay AID652119 (Broad Institute, 2013).
Activity calls are given as the source filed them.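 How the source made its calls: active means compounds whose fitted half-maximal cell-killing potency is at most twice their top tested dose; inconclusive means flat curve with 30 to 70% signal loss, or poor fit; inactive means the rest.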

Experiment: HEK293 cell cytotoxicity, dose response, cytotoxicity control, HEK293T, ATP luminescence, dry powder (AID 652119)
Details: HEK293T viability, CellTiter-Glo ATP luminescence, 48 h; series mostly up to 26 µM

Structure (SMILES) | outcome
C=CCOc1ccc(CN2CCC(CCOc3ccccc3)(C(=O)N3CCCC3)CC2)cc1Cl | inactive
CC(C)(C)OC(=O)C1(CCOc2ccccc2)CCN(Cc2ccc(O)c(Cl)c2)CC1 | inactive
CCOC(=O)C1(CCOC)CCN(Cc2ccc(O)c(Cl)c2)CC1 | inactive
CCOC(=O)C1(CCOc2ccccc2)CCN(Cc2ccc(O)c(Cl)c2)CC1 | inactive
C=CCOc1ccc(CN2CCC(CCOc3ccccc3)(C(=O)O)CC2)cc1Cl | inactive
C/C1=C\[C@@H](O)C(C)(C)CCCC2(C)OC2C[C@@H]1OC(=O)c1ccc(O)cc1 (stereo partly specified) | inactive
CCOC(=O)C1(CCOc2ccccc2)CCN(C(=O)OC(C)(C)C)CC1 | inactive
C=CCOc1ccc(CN2CCC(CCOc3ccccc3)(C(=O)NC3CCCC3)CC2)cc1Cl | inactive
CCOC(=O)C1(CCOc2ccccc2)CCN(Cc2ccc(OC)cc2)CC1 | inactive
CCOC(=O)C1(CCOc2ccccc2)CCN(Cc2ccc3[nH]c(=O)oc3c2)CC1 | inactive
CCOC(=O)C1(CCOc2ccccc2)CCN(C(=O)c2ccc(O)c(Cl)c2)CC1 | inactive
C=CCOc1ccc(CN2CCC(CCOc3ccccc3)(C(=O)N(C)CC)CC2)cc1Cl | inactive
O=C(Nc1ccccc1)C1(CCOc2ccccc2)CCN(Cc2ccc(O)c(Cl)c2)CC1 | inactive
O=C(N1CCCC1)C1(CCOc2ccccc2)CCN(Cc2ccc(O)c(Cl)c2)CC1 | inactive
CCOC(=O)c1c(CN2CCN(CCO)CC2)n(-c2ccccc2)c2cc(Br)c(O)cc12 | inactive
C/C1=C\C[C@H](OC(=O)c2ccc(O)cc2)/C(C)=C/[C@@H](O)C(C)(C)CCC1 | inactive
